PubChem BioAssay (NCI)
About 79,000 compounds went through this panel and 15% of them were active in at least one assay; those are over-represented in the sample as a whole. Activity calls are given as the source filed them. Rule as the data show it: active = growth inhibition above about 70%; inactive = the rest.

Assays:
[1] = NCI Yeast Anticancer Drug Screen. Data for the rad52 strain (AID 147);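 also: 0% = growth of vehicle-treated control cultures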; details: S. cerevisiae rad52 mutant growth inhibition, hits give high values
Procedure, shortened: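 Inhibition of yeast growth, referenced to vehicle controls, was the measured output for a strain with defective DNA damage repair.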

[2] = NCI Yeast Anticancer Drug Screen. Data for the wt1 strain (AID 149);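 also: 0% = growth of vehicle-treated wt1 cultures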; details: S. cerevisiae wt1 strain (SPY 50644) growth inhibition, hits give high values
Procedure, shortened: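 wt1 yeast, compound-treated; % growth inhibition vs vehicle control.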

[3] = NCI Yeast Anticancer Drug Screen. Data for the rad50EPP+ strain (AID 151);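 also: 0% = growth of vehicle-treated control cultures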; details: S. cerevisiae rad50 mutant strain, hits give high values
Procedure, shortened: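 Genetically defined yeast (rad50EPP+, DNA damage repair alteration) is grown with compound, and inhibition of growth is expressed relative to vehicle-treated controls.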

[4] = NCI Yeast Anticancer Drug Screen. Data for the mgt1 strain (AID 153); details: S. cerevisiae mgt1 mutant growth inhibition, hits give high values
Procedure, shortened: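 In the mgt1 strain, test compounds were added and growth inhibition was determined relative to vehicle-treated controls.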

[5] = NCI Yeast Anticancer Drug Screen. Data for the rad50 strain (AID 155);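 also: 0% = growth of vehicle-only cultures of the same strain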; details: S. cerevisiae rad50 strain growth inhibition, hits give high values
Procedure, shortened: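 Genetically altered yeast (DNA repair pathway); compound treatment; growth inhibition vs vehicle ctrl.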

[6] = NCI Yeast Anticancer Drug Screen. Data for the mec2-1 strain (AID 157); details: S. cerevisiae mec2-1 strain, hits give high values
Procedure, shortened: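 Each compound was tested on mec2-1 yeast, a strain altered in DNA damage repair or cell cycle control. Growth inhibition is reported relative to vehicle.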

[7] = NCI Yeast Anticancer Drug Screen. Data for the rad14 strain (AID 159);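 also: 0% = growth of vehicle-treated control cultures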; details: S. cerevisiae rad14 strain growth inhibition, hits give high values
Procedure, shortened: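 Test compounds were applied to a repair-deficient yeast strain. Its growth was then compared with that of cultures given vehicle alone, and inhibition was expressed relative to those controls.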

[8] = NCI Yeast Anticancer Drug Screen. Data for the sgs1 mgt1 strain (AID 161);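 also: 0% = growth of cultures given vehicle only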; details: S. cerevisiae sgs1 mgt1 strain, hits give high values
Procedure, shortened: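 Genetically altered yeast, compound exposure, growth inhibition relative to vehicle.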

[9] = NCI Yeast Anticancer Drug Screen. Data for the CLN2oe strain (AID 163);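 also: 0% = growth of vehicle-only control cultures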; details: S. cerevisiae CLN2oe strain, hits give high values
Procedure, shortened: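 First, the altered yeast strain was treated with each compound; second, its growth was measured; finally, inhibition was derived by comparison with vehicle controls.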

[10] = NCI Yeast Anticancer Drug Screen. Data for the cln2 rad14 strain (AID 165);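 also: 0% = growth equal to vehicle treated cultures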; details: S. cerevisiae cln2 rad14 strain, hits give high values
Procedure, shortened: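 Test compounds were added to cln2 rad14 yeast cultures; inhibition of growth was then determined by comparison with vehicle treatment.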

[11] = NCI Yeast Anticancer Drug Screen. Data for the bub3 strain (AID 167); details: S. cerevisiae bub3 mutant strain, hits give high values
Procedure, shortened: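 Yeast carrying a defined mutation is treated with each compound, and growth is compared with that of vehicle-exposed cells to give inhibition.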

[12] = NCI Yeast Anticancer Drug Screen. Data for the wt2 strain (AID 169);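 also: 0% = growth of vehicle-treated yeast cultures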; details: S. cerevisiae wt2 strain growth inhibition, hits give high values
Procedure, shortened: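 The panel's yeast strains carry defined changes in DNA repair or cell cycle genes. Each strain is grown with compound, and growth loss is scored relative to vehicle.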

[13] = NCI Yeast Anticancer Drug Screen. Data for the mlh1 strain (AID 171);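 also: 0% = growth of vehicle-treated control cultures of the same strain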; details: S. cerevisiae mlh1 strain growth inhibition, hits give high values
Procedure, shortened: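 Inhibition values reflect reduced yeast growth in the presence of compound, referenced to vehicle controls, using a strain chosen for its alteration in DNA repair or cell cycle control.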

[14] = NCI Yeast Anticancer Drug Screen. Data for the sgs1 strain (AID 173);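 also: 0% = growth of vehicle-only control cultures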; details: S. cerevisiae sgs1 mutant, hits give high values
Procedure, shortened: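 Vehicle-treated cultures served as reference for growth inhibition of a yeast strain altered in DNA damage repair or cell cycle control after compound exposure.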

[15] = NCI Yeast Anticancer Drug Screen. Data for the mlh1 rad18 strain (AID 175); details: S. cerevisiae mlh1 rad18 strain growth inhibition, hits give high values
Procedure, shortened: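 Inhibition values reflect reduced growth of mutant yeast versus vehicle-treated controls following compound exposure; the mutations affect DNA damage repair.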

[16] = NCI Yeast Anticancer Drug Screen. Data for the rad18 strain (AID 177); details: S. cerevisiae rad18 mutant growth inhibition, hits give high values
Procedure, shortened: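 Steps: expose repair-mutant yeast to compound; measure growth; express as inhibition relative to vehicle control.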

[17] = at 5.0 µM (retest, dose inferred, filed as 0.5)
[18] = at 50.0 µM (retest, dose inferred, filed as 5.0)

Measured: growth inhibition

Cc1cc(O)c(C(C)C)cc1C1(c2cc(C(C)C)c(O)cc2C)OC(=O)c2ccccc21
active: [5]; [18] 98% | [5]; at 50.0 µM 94.1% | [6]; [18] 98% | [6]; at 50.0 µM 91.7% | [8]; [18] 98% | [8]; at 50.0 µM 82% | [10]; [18] 97% | [10]; at 50.0 µM 97% | [11]; [18] 98% | [11]; at 50.0 µM 91.1% | [15]; [18] 98% | [15]; at 50.0 µM 91.6%
inactive: [1]; at 1.2 µM -4% | [1]; at 3.7 µM -3% | [1]; at 11.0 µM -5% | [1]; at 33.0 µM -3% | [1]; at 100.0 µM 34% | [2]; at 1.2 µM 2% | [2]; at 3.7 µM 2% | [2]; at 11.0 µM 5% | [2]; at 33.0 µM 1% | [2]; at 100.0 µM 20% | [3]; at 1.2 µM 0% | [3]; at 3.7 µM -1% | [3]; at 11.0 µM 0% | [3]; at 33.0 µM 0% | [3]; at 100.0 µM 0% | [4]; at 1.2 µM -1% | [4]; at 3.7 µM -1% | [4]; at 11.0 µM -2% | [4]; at 33.0 µM -3% | [4]; at 100.0 µM 18% | [5]; at 1.2 µM 3% | [5]; at 3.7 µM 0% | [5]; [17] 17% | [5]; at 11.0 µM 10% | [5]; at 33.0 µM 1% | [5]; at 100.0 µM 36% | [6]; at 1.2 µM 2% | [6]; at 3.7 µM 2% | [6]; [17] 0% | [6]; at 11.0 µM 1% | [6]; at 33.0 µM 4% | [6]; at 100.0 µM 29% | [7]; at 1.2 µM -1% | [7]; at 3.7 µM 1% | [7]; at 11.0 µM -1% | [7]; at 33.0 µM -4% | [7]; at 100.0 µM 33% | [8]; [17] 16% | [9]; at 1.2 µM -3% | [9]; at 3.7 µM -2% | [9]; at 11.0 µM -6% | [9]; at 33.0 µM -5% | [9]; at 100.0 µM 12% | [10]; [17] 51% | [11]; at 1.2 µM -2% | [11]; at 3.7 µM 1% | [11]; [17] -12% | [11]; at 11.0 µM -34% | [11]; at 33.0 µM 16% | [11]; at 100.0 µM 24% | [12]; at 1.2 µM -2% | [12]; at 3.7 µM -4% | [12]; at 11.0 µM -3% | [12]; at 33.0 µM -3% | [12]; at 100.0 µM 31% | [13]; at 1.2 µM 5% | [13]; at 3.7 µM 3% | [13]; at 11.0 µM 3% | [13]; at 33.0 µM -24% | [13]; at 100.0 µM 31% | [14]; at 1.2 µM 2% | [14]; at 3.7 µM 4% | [14]; at 11.0 µM 5% | [14]; at 33.0 µM 2% | [14]; at 100.0 µM 48% | [15]; [17] 9% | [16]; at 1.2 µM 10% | [16]; at 3.7 µM 4% | [16]; at 11.0 µM -2% | [16]; at 33.0 µM 3% | [16]; at 100.0 µM 32%

COC(=O)Nc1cn2ccc(C(Cl)=C(Cl)Cl)cc2n1
active: [15]; [18] 78%
inactive: [1]; at 1.2 µM -12% | [1]; at 3.7 µM -17% | [1]; at 11.0 µM -21% | [1]; at 33.0 µM -33% | [1]; at 100.0 µM -16% | [2]; at 1.2 µM -16% | [2]; at 3.7 µM -21% | [2]; at 11.0 µM -33% | [2]; at 33.0 µM -29% | [2]; at 100.0 µM -33% | [3]; at 1.2 µM -27% | [3]; at 3.7 µM -19% | [3]; at 11.0 µM -32% | [3]; at 33.0 µM -27% | [3]; at 100.0 µM -28% | [4]; at 1.2 µM -21% | [4]; at 3.7 µM -17% | [4]; at 11.0 µM -29% | [4]; at 33.0 µM -24% | [4]; at 100.0 µM -22% | [5]; at 1.2 µM -22% | [5]; at 3.7 µM -32% | [5]; [17] 21% | [5]; at 11.0 µM -35% | [5]; at 33.0 µM -36% | [5]; [18] 29% | [5]; at 50.0 µM -4.2% | [5]; at 100.0 µM -32% | [6]; at 1.2 µM 4% | [6]; at 3.7 µM -5% | [6]; [17] 17% | [6]; at 11.0 µM 5% | [6]; at 33.0 µM 3% | [6]; [18] 15% | [6]; at 50.0 µM -9.5% | [6]; at 100.0 µM -4% | [7]; at 1.2 µM 18% | [7]; at 3.7 µM -11% | [7]; at 11.0 µM 1% | [7]; at 33.0 µM -13% | [7]; at 100.0 µM -17% | [8]; [17] 28% | [8]; [18] 40% | [8]; at 50.0 µM -27.6% | [9]; at 1.2 µM 42% | [9]; at 3.7 µM 27% | [9]; at 11.0 µM 35% | [9]; at 33.0 µM 21% | [9]; at 100.0 µM 18% | [10]; [17] 7% | [10]; [18] 21% | [10]; at 50.0 µM -5.65% | [11]; at 1.2 µM -8% | [11]; at 3.7 µM -14% | [11]; [17] 24% | [11]; at 11.0 µM -28% | [11]; at 33.0 µM -21% | [11]; [18] 29% | [11]; at 50.0 µM -24.1% | [11]; at 100.0 µM -20% | [12]; at 1.2 µM -40% | [12]; at 3.7 µM -33% | [12]; at 11.0 µM -50% | [12]; at 33.0 µM -49% | [12]; at 100.0 µM -53% | [13]; at 1.2 µM 29% | [13]; at 3.7 µM 23% | [13]; at 11.0 µM 14% | [13]; at 33.0 µM 10% | [13]; at 100.0 µM 12% | [14]; at 1.2 µM 6% | [14]; at 3.7 µM 2% | [14]; at 11.0 µM -18% | [14]; at 33.0 µM -16% | [14]; at 100.0 µM -11% | [15]; [17] 65% | [15]; at 50.0 µM -12.5% | [16]; at 1.2 µM -16% | [16]; at 3.7 µM -22% | [16]; at 11.0 µM -13% | [16]; at 33.0 µM -39% | [16]; at 100.0 µM -46%
